# Measles CPE – compounds protecting cells from measles virus cytopathic effect, primary screen, measles RdRp inhibitor project, single point, MLSMR library, absorbance | protection (pct of control), % at 4 µM | Measles virus-infected cells, CPE protection | 140,000 compounds, 1.5% hits; in the data active = protection mostly above about 24%, no sharp cut-off; inactive = mostly below about 26%
# CYP2C9 inhib – blockers of cytochrome P450 2C9 activity – biochemical, luminescence, ADME assay, primary screen; CYP2C9 Supersomes, luciferin-H conversion; 96,000 compounds, 20% hits; AID 777, 2007; inhibition, % at 5 µM; P11712;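 active = blocking of liver enzyme CYP2C9 beyond about 50% at 5 µM, limit read from the data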
# CYP2C19 inh – blockers of cytochrome P450 2C19 activity – biochemical, luminescence, ADME assay, primary screen | P33261 | CYP2C19 Supersomes, luciferin-H EGE luminescence, 30 min | inhibition, % at 5 µM | 96,000 compounds, 21% hits;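 active = CYP2C19 inhibition above a set limit at 5 µM in the primary screen, cut at about 50% in these data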;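 also: plate controls were negative control wells for no effect and 2.5 mM tranylcypromine positive control for full effect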
# Target sequence (P33261 whole entry, looked up): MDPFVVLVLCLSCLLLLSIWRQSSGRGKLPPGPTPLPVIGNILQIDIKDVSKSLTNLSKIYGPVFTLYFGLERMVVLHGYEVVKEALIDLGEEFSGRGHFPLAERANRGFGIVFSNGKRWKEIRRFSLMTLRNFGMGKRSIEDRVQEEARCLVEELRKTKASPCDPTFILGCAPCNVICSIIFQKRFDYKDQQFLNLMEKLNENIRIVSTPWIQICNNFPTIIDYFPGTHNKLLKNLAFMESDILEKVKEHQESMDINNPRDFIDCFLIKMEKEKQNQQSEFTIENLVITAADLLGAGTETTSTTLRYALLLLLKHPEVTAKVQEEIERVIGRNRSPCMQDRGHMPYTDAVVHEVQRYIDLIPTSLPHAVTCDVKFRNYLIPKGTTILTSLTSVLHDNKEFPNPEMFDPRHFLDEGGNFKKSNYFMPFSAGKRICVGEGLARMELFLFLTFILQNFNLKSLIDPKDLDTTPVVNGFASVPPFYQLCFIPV
# CYP2C9 act – human CYP2C9 activators, primary screen, biochemical, luminescence. recombinant CYP2C9, luciferin-H conversion; active compounds read high; factor 1 = untreated enzyme, 0 = blocked. Cytochrome P450 2C9 (Homo sapiens), P11712. 96,000 compounds, 1.4% hits. activation factor at 5 µM. AID 1024, 2008;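 active = activation factor of 2 or more for CYP2C9 at a 5 µM dose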;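 also: 0 = sulfaphenazole-blocked wells and 1 = vehicle-only wells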
# CYP2C19 activ – human CYP2C19 activators, primary screen, biochemical, luminescence. Cytochrome P450 2C19 (Homo sapiens), P33261. recombinant CYP2C19, luciferin-H EGE luminescence; active compounds read high; 0 = fully inhibited enzyme, 1 = untreated enzyme. activation factor at 5 µM. 96,000 tested, under 10 active;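 active = activation factor of at least 2 at 5 µM in the primary screen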;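 also: 0 = wells with 2.5 mM tranylcypromine and 1 = vehicle-only wells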
# * hit, by the source's call; . = not tested or not shown. A selection: hits, their analogues and other compounds. The true share with any hit is near 22%.
SMILES,Measles CPE,CYP2C9 inhib,CYP2C19 inh,CYP2C9 act,CYP2C19 activ
CN(C)C(=O)CSc1nnc([C@H](Cc2c[nH]c3ccccc23)NC(=O)OC(C)(C)C)o1,5,13,10,0.9,0.9
CC(=O)Nc1ccc(S(=O)(=O)/N=C2\SCCN2S(=O)(=O)c2ccc(NC(C)=O)cc2)cc1,4,.,.,.,.
CCOc1c2ccc(C(=O)NCc3ccc(OC(F)(F)F)cc3)cc2nn1CC,-1,6,8,0.9,0.9
Cc1nc2nc(SCC(=O)N3CCOCC3)nn2c(C)c1Cc1c(F)cccc1Cl,2,53*,18,0.5,0.8
COC1(c2ccccc2)NC(=S)NN=C1c1ccccc1 (configuration not stated),3,82*,48,0.2,0.5
Cc1ccc2c(c1)c(=O)c(Br)c(C)n2Cc1ccccc1,17,.,.,.,.
O=C(CSc1nnc(-c2ccccc2)o1)Nc1ccccc1F,0,29,57*,0.7,0.4
Cc1cc(-c2[nH]nc3c2C(c2ccsc2)C(C#N)=C(N)O3)c(C)s1 (configuration not stated),7,93*,84*,0.1,0.2
Cc1cccc(-c2nnc(N)s2)c1,36*,-26,11,1.3,0.9
O=C(CN1C(=O)C2(OCCCO2)c2ccccc21)NCCc1ccccc1,20,17,86*,0.8,0.1
c1ccc2c(c1)OCCOCCOc1ccccc1OCCOCCO2,7,.,.,.,.
Cc1cccc(-c2c3c(=O)n(C)c(=O)n(C)c3cn2CC2CCCO2)c1 (configuration not stated),16,9,1,0.9,1
CCOC(=O)CN1C(=O)CSc2ccccc21,7,-5,9,1.1,0.9
CC(=O)Nc1ccc(NC(=O)c2cc(C)nn2-c2ccccc2)cc1,53*,14,3,0.9,1
Cc1ccc(C(=O)Nc2cccc(C(=O)O)c2)cc1,2,54*,87*,0.5,0.1
O=C(CCCCCN1C(=O)c2ccccc2C1=O)Nc1ccccc1,26,58*,64*,0.4,0.4
CC1CCc2c(sc(NC(=O)c3ccc(Cn4cc([N+](=O)[O-])cn4)o3)c2C#N)C1 (configuration not stated),3,-9,-2,1.1,1
COc1ccc(NC(=O)C2CCCCN2N)cc1OCC(C)C (configuration not stated),2,37,94*,0.6,0.1
COc1cc(NC(=O)CS(=O)(=O)c2ccccc2)cc(OC)c1OC,32,31,66*,0.7,0.3
c1csc(-c2csc3nc(CN4CCOCC4)nc(NCc4ccc5c(c4)OCO5)c23)c1,38,84*,79*,0.2,0.2
N#CC1=C(N)OC2=C(C(=O)CCC2)C1c1ccccc1 (configuration not stated),34*,13,19,0.9,0.8
Cc1csc2ncc(C(=O)NCc3ccccn3)c(=O)n12,30,.,.,.,.
Cn1c(=O)n(CCCOc2ccc(Cl)cc2)c2ccccc21,19,12,76*,0.9,0.2
CC1(C)CC2CC(C)(CN2S(=O)(=O)c2ccc(N)cc2)C1 (configuration not stated),48,9,74*,0.9,0.3
CC(C)(C)n1nnnc1C(c1ccccc1F)N(Cc1ccco1)CC1CCCO1 (configuration not stated),25,71*,30,0.3,0.7
SMILES,Measles CPE,CYP2C9 inhib,CYP2C19 inh,CYP2C9 act,CYP2C19 activ
COC(=O)C1=C(C)N(CCC2=CCCCC2)C(=O)C1,6,44,98*,0.6,0
C=CCN1C(=O)C2C(C(=O)NC)C3(C)C=CC2(O3)C1C(=O)NCc1ccc(OC)cc1 (configuration not stated),2,-9,0,1.1,1
CCn1c(O)c(/C=N/N=C/c2ccccc2)c2ccc(C3=NNC(=O)CC3)cc21,21,64*,42,0.4,0.6
Cc1c(NS(=O)(=O)c2ccc3c(c2)c(=O)n(C)c(=O)n3C)c(=O)n(-c2ccccc2)n1C,9,6,1,0.9,1
Cc1ccc(NC(=O)CCn2cccc2)cc1C,4,9,85*,0.9,0.1
CCOC(=O)Nc1ccc2c(CN3CCN(S(=O)(=O)c4ccccc4)CC3)cc(=O)oc2c1,7,.,.,.,.
CCNS(=O)(=O)c1ccc(NC(=O)Cc2ccc(F)cc2)cc1,4,48,10,0.5,0.9
Cc1cc(C)c(S(=O)(=O)c2ccccc2)c(OC(=O)c2ccc(Cl)cc2Cl)n1,21,-6,-8,1.1,1.1
Cn1c(N2CCCCC2)nc2c1c(=O)n(Cc1cccc(Br)c1)c(=O)n2C,6,5,2,0.9,1
C=CCn1c(SCC(=O)Nc2ccc(C(=O)OCC)cc2)nnc1-c1cccs1,4,5,-8,0.9,1.1
O=C(NC(C(=O)c1ccccc1)N1CCOCC1)c1ccccc1 (configuration not stated),16,91*,79*,0.1,0.2
CSc1ccccc1NC(=O)c1cc(-c2cccs2)on1,5,-165,8,2.7*,0.9
O=C(CSc1cn(CCNC(=O)c2cccs2)c2ccccc12)NCc1ccccc1,28,98*,86*,0,0.1
CCOc1ccc(C(=O)CC(=O)C(=O)NCCc2ccc(OC)c(OC)c2)cc1,38*,.,.,.,.
O=c1c2c3c(sc2n2cnnc2n1-c1ccccc1)N(Cc1ccccc1)CCC3,12,11,5,0.9,0.9
CC1CC(C)CN(C(=S)NC2CCCCC2)C1 (configuration not stated),7,.,.,.,.
COc1ccc(Nc2oc(COc3ccc(OC)cc3)nc2C#N)cc1,4,.,.,.,.
CCCCC(=O)Nc1ccc(C(=O)Nc2ccc(S(=O)(=O)Nc3nccc(C)n3)cc2)cc1,10,.,.,.,.
COc1ccc(Cn2nnnc2C(c2cccs2)N2CCCCCC2)cc1 (configuration not stated),1,92*,100*,0.1,0
O=C(CCNS(=O)(=O)c1ccccc1F)NCc1ccc2c(c1)OCO2,5,28,70*,0.7,0.3
O=C(OCC(=O)N1CCN(C(=O)c2ccco2)CC1)c1ccccc1O,11,72*,46,0.3,0.5

# Compound activity (PubChem BioAssay)
